Experimental data reported in PubChem BioAssay (Tox21).
Inconclusive results are not listed. Active and inactive are the calls of the source. Unless noted, calls follow the shape of the dose curve; as a rule, active = well fitted curve in the direction sought with a large enough effect in the repeat runs; inconclusive = weak or mixed curves; inactive = no such curve, though single readings can be large; an effect the other way counts as inactive or inconclusive.

How the values were obtained:
[1] = qHTS assay to identify small molecule antagonists of the vitamin D receptor (VDR) signaling pathway - cell viability counter screen (AID 743225); also: nearly all actives have a fitted effect of over 50% in size; also: potency is read from the fitted curve at half-maximal effect
How it was run: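 Luminescent cell viability (CellTiter-Glo) in VDR-bla HEK 293T cells after 16 h compound exposure at 37C in the presence of 3 nM final 1-alpha,25-dihydroxy vitamin D3.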

[2] = qHTS assay to identify small molecule agonists of the NFkB signaling pathway (AID 1159509; active = well fitted curve in the direction sought with a large enough effect in the signal ratio in the repeat runs, not every such curve was filed as active; the % refers to the signal ratio)
How it was run: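 After overnight attachment, reporter cells received test compounds, DMSO or positive controls and were incubated 5 hr at 37 C. FRET substrate was then added for 1.5 hr at room temperature before dual-emission fluorescence reading.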

[3] = qHTS assay to identify small molecule agonists of the endoplasmic reticulum stress response signaling pathway (AID 1159516; active = well fitted activation curve with a large enough effect in the signal ratio in the repeat runs, not every such curve was filed as active; the % refers to the signal ratio)
How it was run: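 CellSensor ESRE-bla HeLa cells, carrying a beta-lactamase reporter driven by the ER stress response element, were plated overnight and exposed to compounds for 5 hr at 37 C. Reporter activity was read as FRET substrate fluorescence after 2 hr at room temperature.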

[4] = qHTS assay to identify small molecule antagonists of the retinoid-related orphan receptor gamma (ROR-gamma) signaling pathway - cell viability counter screen (AID 1159520); also: nearly all actives have a fitted effect of over 50% in size
How it was run: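 Tet-on ROR gamma CHO cells (1,000/well) were plated 4 hr, given compounds in DMSO for 2 hr at 37 C, then induced with 1 uM final doxycycline for 16 hr. Viability was read as ATP by CellTiter-Glo luminescence after 30 min.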

[5] = qHTS assay to identify small molecule agonists of the AP-1 signaling pathway - cell viability counter screen (AID 1159525; calls by dose curve; also: nearly all actives have a fitted effect of over 55% in size)
How it was run: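 ME-180 AP-1-bla, 2500 cells/well, Opti-MEM + 0.5% dialyzed FBS; overnight 37 °C; cpd 15-pt titration, 5 h 37 °C; CellTiter-Glo 30 min RT; luminescence read; normalised to TOAB and DMSO controls.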

[6] = qHTS assay to identify small molecule agonists of the AP-1 signaling pathway (AID 1159526; calls by dose curve; also: potency is read from the fitted curve at half-maximal effect)
[7] = qHTS assay to identify small molecule agonists of the RXR signaling pathway - cell viability counter screen (AID 1159529); also: nearly all actives have a fitted effect of over 50% in size; also: potency is read from the fitted curve at half-maximal effect
How it was run: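 Same-well viability check after the LiveBLAzer FRET read: CellTiter-Glo added, luminescence measured after 30 min at room temperature. Reporter HEK 293T cells had been treated with compounds for 16 hr following a 5 hr preincubation.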

[8] = qHTS assay to identify small molecule antagonists of the retinoid acid receptor (RAR) signaling pathway - cell viability counter screen (AID 1159551); also: nearly all actives have a fitted effect of over 35% in size
How it was run: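 C3RL4 cells were seeded overnight at 37 C, then treated with compounds plus 1 uM (final) retinol for 6 h at 37 C. Viability was read as ATP by CellTiter-Glo luminescence after 30 min at room temperature.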

[9] = qHTS assay to identify small molecule antagonists of the retinoic acid receptor (RAR) signaling pathway (AID 1159552; also: nearly all actives have a fitted effect of over 50% in size; also: potency is read from the fitted curve at half-maximal effect)
How it was run: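 Readout: luciferase luminescence, 30 min post-reagent at RT. Setup: C3RL4 RARE reporter cells, compounds plus retinol 1 uM final, 6 hr incubation at 37 C and 5% CO2.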

[10] = qHTS assay to identify small molecule agonists of the retinoic acid receptor (RAR) signaling pathway (AID 1159553); conditions: C3RL4 RARE luciferase reporter, agonist, 6 h; activation: at 73.3 µM (top of the series); also: potency is read from the fitted curve at half-maximal effect
How it was run: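 C3RL4 cells carrying a RARE luciferase reporter were plated overnight at 37 C, then exposed to compounds in DMSO for 6 hr at 37 C and 5% CO2. Luminescence was read 30 min after luciferase reagent addition at room temperature.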

[11] = qHTS assay to identify small molecule agonists of the vitamin D receptor (VDR) signaling pathway - cell viability counter screen (AID 743224); also: nearly all actives have a fitted effect of over 50% in size; also: potency is read from the fitted curve at half-maximal effect
How it was run: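 VDR-bla cells were preincubated 4 h at 37C/5% CO2, then exposed to compounds for 16 h. After the 2 h room-temperature bla FRET read, CellTiter-Glo was added to the same wells and luminescence read after 30 min.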

[12] = target: Retinoic acid receptor RXR-alpha (Homo sapiens) (UniProt P19793); assay: qHTS assay to identify small molecule agonists of the RXR signaling pathway (AID 1159527; calls by dose curve; also: nearly all actives have a fitted effect of over 35% in size)
How it was run: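 Beta-lactamase reporter assay, agonist format. Engineered HEK 293T line, charcoal-stripped FBS at 2%, overnight (16 hr) exposure, fluorescence at 460 and 530 nm after 405 nm excitation.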

[13] = qHTS assay to identify small molecule agonists of the endoplasmic reticulum stress response signaling pathway - cell viability counter screen (AID 1159517; calls by dose curve; also: nearly all actives have a fitted effect of over 50% in size)
How it was run: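 Luminescence readout: CellTiter-Glo, 30 min RT, same wells as the ESRE-bla reporter read. HeLa ESRE-bla, 1,500 cells/well, o/n 37 C; cpd 5 hr 37 C/5% CO2.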

[14] = target: Nuclear receptor ROR-gamma (Homo sapiens) (UniProt P51449); assay: qHTS assay to identify small molecule antagonists of the retinoid-related orphan receptor gamma (ROR-gamma) signaling pathway (AID 1159521; also: nearly all actives have a fitted effect of over 50% in size; also: potency is read from the fitted curve at half-maximal effect)
How it was run: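 CHO cells expressing RORγ under a TET-on promoter, luciferase under RORE control. Dox 1 uM final, 16 h; compounds added 2 h prior. Luminescence decrease measured.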

Measured: Potency

Retinoic acid receptor RXR-alpha (Homo sapiens), sequence (P19793 whole entry, looked up): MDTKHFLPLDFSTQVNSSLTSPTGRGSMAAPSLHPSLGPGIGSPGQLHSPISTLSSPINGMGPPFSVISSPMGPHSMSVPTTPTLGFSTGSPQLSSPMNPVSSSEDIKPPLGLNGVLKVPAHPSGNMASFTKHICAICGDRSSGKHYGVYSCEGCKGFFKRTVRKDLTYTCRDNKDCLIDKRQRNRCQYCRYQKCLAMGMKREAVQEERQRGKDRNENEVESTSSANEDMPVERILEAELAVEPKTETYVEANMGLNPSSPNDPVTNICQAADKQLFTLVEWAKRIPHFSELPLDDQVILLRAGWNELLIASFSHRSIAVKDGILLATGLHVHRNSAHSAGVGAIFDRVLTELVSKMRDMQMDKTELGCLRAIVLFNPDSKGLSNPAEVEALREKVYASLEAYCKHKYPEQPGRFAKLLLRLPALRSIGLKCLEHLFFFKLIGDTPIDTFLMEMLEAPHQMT

O=C1c2ccccc2C(=O)N1CCc1noc(-c2ccc(CN3CCCCCC3)s2)n1
not listed: [11] | [12] | [13] | [14]
inactive: all other assays above

C(=C\c1ccccc1)/c1ccccc1
active: [10] 8.56 µM
not listed: [13] | [14]
inactive: all other assays above

Clc1ccc(Nc2nnc(Cc3ccncc3)c3ccccc23)cc1
inactive: [2] | [3] | [6] | [8] | [9] | [10]

Cc1ccc2c(Br)cc(Br)c(O)c2n1
active: [7] 26.8 µM
inactive: [11] | [2] | [3] | [13] | [8] | [9] | [10]

O=C(OC(=O)c1ccccc1)c1ccccc1
not listed: [9] | [10] | [13]
inactive: all other assays above

CC(C)=CCC1C(=O)N(c2ccccc2)N(c2ccccc2)C1=O
not listed: [5] | [10] | [12] | [13]
inactive: all other assays above

CCC(C)(C)OC
active: [7] 48.8 µM
not listed: [5] | [12] | [13] | [14]
inactive: all other assays above

O=c1cc(-c2ccccc2)oc2cc(O)cc(O)c12
inactive: [11] | [1] | [2] | [3] | [4] | [5] | [7] | [9]

CC(=O)NC1(c2cccc(F)c2)CCN(CC[C@@]2(c3ccc(Cl)c(Cl)c3)CN(c3ccccc3)C(=O)CO2)CC1
active: [11] 39 µM | [1] 43.8 µM | [14] 38.7 µM | [7] 19.6 µM | [9] 43.4 µM
not listed: [4] | [12] | [13]
inactive: all other assays above

O=C=Nc1ccc(Cl)c(Cl)c1
not listed: [1] | [3] | [7] | [11]
inactive: all other assays above

CN1CCCC(CC2c3ccccc3Sc3ccccc32)C1 (stereo unspecified)
inactive: [2] | [3] | [13] | [5] | [8]
active: [11] 26.6 µM | [1] 21.3 µM | [6] 16.9 µM

COc1ccccc1Oc1c(NS(=O)(=O)c2ccc(C(C)(C)C)cc2)nc(-c2ncccn2)nc1OCCO
active: [14] 18.8 µM
not listed: [3] | [6] | [10] | [11] | [12]
inactive: all other assays above

O=C1NC(=O)c2cc([N+](=O)[O-])ccc21
not listed: [3] | [6] | [11]
inactive: all other assays above

COc1ccccc1N1CCN(CCCCNC(=O)c2ccc(-c3ccc(C(C)=O)cc3)cc2)CC1
not listed: [12] | [13] | [14]
inactive: all other assays above

CC1(C)S[C@@H]2[C@H](NC(=O)C(c3ccccc3)S(=O)(=O)O)C(=O)N2[C@H]1C(=O)O (stereo partly specified)
not listed: [5] | [13]
inactive: all other assays above

Cc1cc(C)cc(N)c1
not listed: [3] | [9] | [10]
inactive: all other assays above

C1C[C@@H]2[C@H]3CC[C@H](C3)[C@@H]2C1
not listed: [5] | [6] | [13]
inactive: all other assays above

C1COC1
not listed: [5] | [10] | [13]
inactive: all other assays above

O=C1c2ccccc2C(=O)C1c1nc2ccccc2c(Br)c1O
active: [10] 24.3 µM
not listed: [1] | [3] | [6]
inactive: all other assays above

CC(C)C(O)(c1ccc(OC(F)(F)F)cc1)c1cncnc1 (stereo unspecified)
not listed: [13]
inactive: all other assays above

CCCCC(CC)CN (stereo unspecified)
not listed: [1] | [10] | [12] | [13] | [14]
inactive: all other assays above

OC1(c2ccccc2)CCNCC1
not listed: [13]
inactive: all other assays above
